High-throughput results (PubChem)
RGS12 GoLoco inh: blocks human Gai1 binding to RGS12 GoLoco peptide, red readout | Gai1:RGS12 GoLoco peptide FP, rhodamine, 10 min | Potency, µM (titrated, usually from 61.6 µM), most hits filed as inhibitors | hit rate 0.44% among 230,000 | P63096; active = well fitted inhibition curve with a large enough effect, not every such curve was filed as active; inactive = no such curve, though single readings can be large or run the other way; also: nearly all actives have a fitted effect of over 30% in size
Target sequence (P63096 whole entry, looked up): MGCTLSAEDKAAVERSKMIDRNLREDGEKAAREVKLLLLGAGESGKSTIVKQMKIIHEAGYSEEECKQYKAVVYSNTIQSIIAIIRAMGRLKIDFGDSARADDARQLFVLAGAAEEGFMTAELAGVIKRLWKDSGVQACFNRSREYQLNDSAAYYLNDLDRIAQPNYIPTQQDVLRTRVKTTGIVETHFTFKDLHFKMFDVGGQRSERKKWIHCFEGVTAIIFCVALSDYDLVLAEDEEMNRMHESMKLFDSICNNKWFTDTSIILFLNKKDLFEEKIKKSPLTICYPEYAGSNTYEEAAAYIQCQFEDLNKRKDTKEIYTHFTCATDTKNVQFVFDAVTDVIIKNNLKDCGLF
HTT aggregate: inhibitors of mutant huntingtin aggregate formation in PC12 cells | PC12 HttQ103-GFP aggregates, Acumen cytometry, 40 h | Potency, µM (titrated, usually from 46.1 µM), usual class: inhibitors | hit rate 1.1% among 220,000; also: nearly all actives have a fitted effect of over 60% in size
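PC12/HTTQ103-GFP, ecdysone-inducible; teb 100 nM; cpd qHTS titration; GFP aggregates read on laser cytometer, Ex 488/Em 500-530 nm.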
HPGD block: inhibitors of human 15-hydroxyprostaglandin dehydrogenase (HPGD). P15428. purified HPGD, NADH fluorescence kinetic, PGE2 substrate. Potency, µM, hits mostly inhibitors. hit rate 4.3% among 150,000. AID 894; active = well fitted inhibition curve with a large enough effect, not every such curve was filed as active; inconclusive = small, poorly fitted or top-dose-only effect, or another doubt; inactive = no such curve, though single readings can be large or run the other way
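20 nM HPGD preincubated 15 min at room temperature with compound in 50 mM Tris-HCl pH 8, 0.01% Tween 20. Started with 1 mM NAD+ and 30 uM prostaglandin E2; NADH fluorescence (360/450 nm) read 5 times over 30-s intervals, last minus first.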
ALDH1A1 block: blocks purified human ALDH1A1 activity; Potency, µM (highest dose often 75.3 µM), most hits filed as inhibitors; hit rate 7.3% among 220,000; AID 1030; Purified ALDH1A1, NADH fluorescence, propionaldehyde substrate; P00352; active = well fitted inhibition curve with a large enough effect, not every such curve was filed as active; inconclusive = small, poorly fitted or top-dose-only effect, or another doubt; inactive = no such curve, though single readings can be large or run the other way
HTT cytoprotect: cytoprotection in Huntington HTT-Q103 PC12 cell model; PC12 HTT-Q103 induced, cytoprotection, ATP luminescence, 40 h; Potency, µM (doses to about 56.4 µM), actives largely listed as activators; hit rate 0.14% among 230,000; also: nearly all actives have a fitted effect of over 45% in size
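Compounds were screened for protection of PC12 cells against cell death after tebufenozide induction (100 nM final) of mutant Huntingtin exon 1 (Q103) fused to GFP.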
PNC assembly inh: perinucleolar compartment assembly inhibition | PC3M PTB-GFP, PNC prevalence imaging, 16 h; hits give low values | activity change (PNC), negative = inhibition, % at 10 µM | hit rate 3.1% among 140,000 | AID 2417;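 active = readout at or below -70, meaning at least 70% loss of cells showing the perinucleolar compartment, a nuclear body marking cancer cells; inconclusive = readout between -30 and a set limit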
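Read-out is percentage of cells bearing a perinucleolar compartment, from automated 20x imaging of fixed, Hoechst-stained PC3M PTB-GFP cells. Cells were seeded 4 h, then exposed 16 h to compound (23 nl of library stock) in duplicate plates.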
Numbers stand for hits; n = inactive; u = inconclusive; x = no result given; ! = not active in a repeat; [ ] = another dose, or the depositor's remark. Most compounds without a hit are left out; they make up all but 11% or so of the library. Unless noted, calls follow the shape of the dose curve; as a rule, active = well fitted curve in the direction sought with a large enough effect; inconclusive = small, poorly fitted or top-dose-only effect, or another doubt; inactive = no such curve, though single readings can be large; an effect the other way counts as inactive or inconclusive.

SMILES	RGS12 GoLoco inh	HTT aggregate	HPGD block	ALDH1A1 block	HTT cytoprotect	PNC assembly inh
COc1cc(N=Nc2cccc(S(N)(=O)=O)c2)c2ccccc2c1N	n[14.2 µM]	n[9.22 µM]	n	7.9µM!	n[10 µM]	x
N#C/C(=N\Nc1cccc2ccccc12)c1nnc2n1CCCCC2	n	n	17.8µM	n	n[10 µM]	-112.6
CC(=O)c1sc(Nc2nc(C)cc(C)n2)nc1C	n	n[9.22 µM]	14µM	0.89µM	n	n
CCOC(=O)C1(C)/C(=N/Nc2ccc(Cl)cc2)C(=O)C(=O)N1c1ccccc1 (stereo not given)	n	n	u	u	n	u
CC1CN(C2CCN(C(=O)COc3ccc(Cl)cc3)CC2)CC(C)O1 (stereo not given)	n	n	n	12.6µM	n	n
CCC(=O)N1CCc2cc(Br)cc(S(=O)(=O)N3CCCCCC3)c21	n	n	n	n	n[10 µM]	-100
CCC1NC(=O)C(NC(=O)c2ncccc2O)C(C)OC(=O)C(c2ccccc2)NC(=O)C2CC(=O)CCN2C(=O)C(Cc2ccccc2)N(C)C(=O)C2CCCN2C1=O (stereo not given)	x	n	x	x	n	x
O=C(Cc1c(Cl)cccc1Cl)OCC(=O)N1CCN(C(=O)c2ccco2)CC1	n	n	x	32µM	n	x
O=C(CCN1C(=O)C2C3CCC(C3)C2C1=O)Nc1ccc([N+](=O)[O-])cc1 (stereo not given)	n	n	x	3.5µM	n[10 µM]	x
COC(=O)c1c(NC(=O)C2COc3ccccc3O2)sc2c1CCN(C(C)=O)C2 (stereo not given)	n	n	u	31.6µM	n[10 µM]	u
CC(C)C(=O)Nc1nnc(SCC(=O)NCc2ccc3c(c2)OCO3)s1	n	n	x	n	n	x
Cc1cc(C)c2ccc(Cl)cc2n1	n	n[9.22 µM]	x	x	n[10 µM]	x
COC(=O)c1ccc2c(c1O)C(=O)c1ccccc1C2=O	n	n	n	n	n	n
CC(C)(Oc1ccc(Cl)cc1)C(=O)OCn1nnc2ccccc2c1=O	n	n	u	5.01µM	n[10 µM]	u
CC1CCc2c(sc3ncnc(NCCN4CCOCC4)c23)C1 (stereo not given)	n	n[9.22 µM]	x	x	n[10 µM]	x
N#CSCC(=O)c1cccc2ccccc12	n	u	u	1.6µM	n[10 µM]	n
Cc1cc(C(=O)NC2CCCCC2)on1	n	n[9.22 µM]	x	x	n[10 µM]	x
COc1cc(/C=C/c2nc3ccccc3s2)cc(OC)c1O	n	u	x	u	x	x
COc1cccc(C2=CC(c3cccc(OC)c3OC(F)F)n3nnnc3N2)c1 (stereo not given)	n	n	n	n	n[10 µM]	n
CC(=O)Nc1ccc(C(=O)OCC(=O)NC2CCCCCCC2)cc1	n	n	x	u	n	x
Cc1ccc2nc(SCC(=O)N3c4ccccc4CC3C)c(C)cc2c1 (stereo not given)	n	u	n	25.1µM	n[10 µM]	n
Brc1ccc(-c2nc(N/N=C/c3cccnc3)c3ccccc3n2)cc1	n	10µM	u	u	n	n
CN(C)S(=O)(=O)c1cc(NC(=O)COC(=O)Cc2ccc(Cl)cc2Cl)ccc1Cl	n	n	n	n	x	n
CCC(=O)NC(=S)Nc1cccc(C(C)=O)c1	n	n	n	n	n	n
Cc1c(C(=O)O)c(O)cc2c1C(=O)c1c(O)c([C@H]3O[C@H](CO)[C@@H](O)[C@H](O)[C@H]3O)c(O)c(O)c1C2=O	n	n	18µM	11µM	n[1.9 µM]	x
SMILES	RGS12 GoLoco inh	HTT aggregate	HPGD block	ALDH1A1 block	HTT cytoprotect	PNC assembly inh
Oc1ccccc1C(=S)N1CCN(c2cccc(Cl)c2)CC1	n	n[9.22 µM]	x	10µM	n[10 µM]	x
Cc1cccc(N2CCN(S(=O)(=O)c3ccc4c(c3)CCN4C(=O)CCC(=O)O)CC2)c1C	n	n	n	n	n	n
CC1(C(=O)O)CCC(C(=O)N2CCCCC2)C1(C)C (stereo not given)	n	n[9.22 µM]	x	n	n[10 µM]	x
CCOC(=O)CC(CC(C)=O)C(=O)OCC (stereo not given)	n	x	n	n	u	x
O=c1/c(=C/c2ccccn2)sc2nc3ccccc3n12	n	n	n	n	n	n
CCOC(=O)c1c(C)[nH]c(C2=NNC(=Nc3ccc(OCC)cc3)SC2)c1C	n	n	n	u	n[10 µM]	n
COc1ccc(C(=O)NC(=S)NCc2ccccc2)cc1	n	n	n	22µM	n	u
N#C/C(=C/c1ccc(N2CCCCCC2)o1)c1cccc(F)c1	n	u	25.1µM	2µM	u	u
Cn1c(SCC(=O)NC2CCCCC2)nnc1-c1cc2cc(Cl)ccc2o1	n	n[9.22 µM]	u	n	n	n
CO[C@@H]1COC(=O)[C@H](CCSC)NC(=O)C/C=C\[C@@H](C)COC(=O)[C@@H]2CCCN2C(=O)C/C=C\[C@H]1C	x	x	x	n[13.5 µM]	u	x
CC(C)CCn1c(=O)c2ccccc2n2c(CN3CCCC3)nnc12	n	n	x	u	n[10 µM]	x
COC(=O)NC(c1ccc(Cl)cc1)C(C(C)=O)C(=O)OC (stereo not given)	x	x	x	n[13.5 µM]	n[10 µM]	x
CCCCCCN(C(=O)CCCCCN1C(=O)NC(c2ccccc2-c2ccccc2)C(C(=O)OCc2ccccc2)=C1C)C(C(=O)NCCCC)c1ccc(OCC(=O)OC)c(C(=O)OC)c1 (stereo not given)	n	x	n	35µM	n	x
Cc1cc(NC(=O)CCC(=O)N(c2ccccc2)C(C(=O)NC2CCCC2)c2ccccc2)no1 (stereo not given)	n	n	n	25.1µM	n[10 µM]	n
